Assay results from PubChem BioAssay AID1347418 (Sanford-Burnham Center for Chemical Genomics, 2020).
“And” between values parts separate entries of the source, which are not always exact repeats. Equal values may be shown once. Among all 1,300 compounds or so, about 750 (58%) were called active. The list shows a part of the results. A structure can be active in one record and inactive in another.

target: Sulfhydryl oxidase 1 (Homo sapiens) (UniProt O00391); test: QSOX1 enzyme inhibitors, primary screen, biochemical, ROS-Glo H2O2 luminescence, HTS (AID 1347418); settings: recombinant QSOX1, ROS-Glo H2O2 luminescence, at 12.5 µM, stronger effect = higher value; active = any value above zero unless noted
Sequence (O00391 whole entry, looked up): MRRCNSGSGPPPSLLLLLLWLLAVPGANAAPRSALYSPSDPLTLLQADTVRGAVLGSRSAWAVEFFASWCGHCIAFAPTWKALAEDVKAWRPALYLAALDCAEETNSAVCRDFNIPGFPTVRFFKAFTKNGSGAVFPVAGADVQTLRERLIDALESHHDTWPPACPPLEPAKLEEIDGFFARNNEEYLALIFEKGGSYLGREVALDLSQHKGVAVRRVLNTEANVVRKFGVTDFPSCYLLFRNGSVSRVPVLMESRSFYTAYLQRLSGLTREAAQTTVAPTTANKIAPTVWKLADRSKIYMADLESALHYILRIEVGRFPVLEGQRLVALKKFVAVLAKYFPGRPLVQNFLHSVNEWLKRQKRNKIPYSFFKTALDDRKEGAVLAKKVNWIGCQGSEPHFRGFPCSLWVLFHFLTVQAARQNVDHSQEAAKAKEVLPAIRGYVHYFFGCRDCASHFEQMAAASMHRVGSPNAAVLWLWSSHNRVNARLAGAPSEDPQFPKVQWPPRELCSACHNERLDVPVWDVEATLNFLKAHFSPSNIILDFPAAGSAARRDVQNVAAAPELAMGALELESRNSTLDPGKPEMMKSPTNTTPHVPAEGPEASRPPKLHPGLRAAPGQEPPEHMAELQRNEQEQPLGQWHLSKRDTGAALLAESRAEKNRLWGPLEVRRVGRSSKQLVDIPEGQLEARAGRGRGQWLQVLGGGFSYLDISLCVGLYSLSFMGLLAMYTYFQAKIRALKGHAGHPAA

Row | SMILES | inhibition
1 | c1ccc(CCCN2CCN(CCOC(c3ccccc3)c3ccccc3)CC2)cc1 | 7% (active)
2 | CC(C)NP(=O)(NC(C)C)OP(=O)(NC(C)C)NC(C)C | 10.1% (active)
3 | O=C(CCCN1CCC2(CC1)C(=O)NCN2c1ccccc1)c1ccc(F)cc1 | -1% [setting not given] (inactive)
4 | CCCN(CCC)CCc1ccc(O)c(O)c1 | 14.4% (active)
5 | c1ccc2c(c1)OCC(C1=NCCN1)O2 (stereo not drawn) | -2.6% (inactive)
6 | CCCN1CCC[C@@H]2Cc3nc(N)ncc3C[C@H]21 | -0.3% (inactive)
7 | NCCc1ccc(O)cc1 | -0.2% [setting not given] (inactive)
8 | CNCC(O)c1ccc(O)cc1 (stereo not drawn) | 2.1% [setting not given] (active)
9 | Oc1ccc2c3c1O[C@H]1c4oc5ccccc5c4C[C@@]4(O)C(C2)N(CC2CC2)CCC314 (stereo partly drawn) | 1.7% [setting not given] (active)
10 | CC1=NN=C(c2ccc(N)cc2)c2cc3c(cc2C1)OCO3 | 10.6% (active)
11 | CC(=O)[C@H]1CCC2C3CC[C@H]4C[C@H](O)CC[C@]4(C)C3CC[C@@]21C (stereo partly drawn) | -2.4% [setting not given] (inactive)
12 | NC(Cc1cc(O)c(O)cc1O)C(=O)O (stereo not drawn) | 12% (active)
13 | C=C(C)[C@H]1CN[C@H](C(=O)O)[C@H]1CC(=O)O | -6.1% (inactive)
14 | CNCCc1c[nH]c2ccc(O)cc12 | 9.6% [setting not given] (active)
15 | O=[N+]([O-])c1cc(O)c(O)c([N+](=O)[O-])c1 | 13% (active)
16 | CNCCc1ccc(O)c(O)c1 | 7.7% (active)
17 | COc1ccc2[nH]c3c(c2c1)CCNC3 | 0.8% (active)
18 | Cc1cccc(C)c1NC(=O)CN1CCCC1=O | 3% [setting not given] (active)
19 | COc1ccc(C(=O)N2CCCC2=O)cc1 | -3% [setting not given] (inactive)
20 | COc1ccc2c(c1)C13CCCCC1C(C2)N(C)CC3 (stereo not drawn) | -2.3% [setting not given] (inactive)
21 | CCN(CCCl)Cc1ccccc1Br | 1.5% (active)
22 | O=C(O)c1cc[c]([Hg][Cl])cc1 | -7.7% (inactive)
23 | Cc1ccc(S(=O)(=O)N[C@@H](CCCCN)C(=O)CCl)cc1 | 2.5% (active)
24 | COc1ccc2c(c1)[C@@]13CCCC[C@H]1[C@@H](C2)NCC3 | 1.4% [setting not given] (active)

Row | SMILES | inhibition
25 | NCc1cc(=O)[nH]o1 | -4.8% (inactive)
26 | CCN1C[C@@]2(COC)C3[C@@H](OC)C4[C@@H]1C3([C@@H]1C[C@@]3(O)[C@H](OC(=O)c5ccccc5)[C@@H]1[C@]4(OC(C)=O)[C@@H](O)[C@@H]3OC)[C@H](OC)C[C@H]2O | 2.6% (active)
27 | CS(=N)(=O)CC[C@H](N)C(=O)O (stereo partly drawn) | 2% (active)
28 | c1ccc(C2(c3ccccc3)CC2C2=NCCN2)cc1 (stereo not drawn) | -0.8% (inactive)
29 | CC(C)(O)[C@@H]1[C@H]2OC(=O)[C@@H]1[C@]1(O)C[C@H]3O[C@]34C(=O)O[C@H]2[C@]14C (tested in a mixture with another compound) | -1.5% (inactive)
30 | NCCc1c[nH]c2ccccc12 | 5.9% [setting not given] (active)
31 | NCCCP(=O)(O)O | 6.4% (active)
32 | CN1CC[C@@]2(C)c3cc(O)ccc3N(C)C12 (stereo partly drawn) | 15.2% (active)
33 | NC(CP(=O)(O)O)C(=O)O (stereo not drawn) | 2.8% (active)
34 | C=CCN1CCC23c4c5ccc(O)c4O[C@H]2C(=O)CC[C@@]3(O)C1C5 (stereo partly drawn) | 3.2% [setting not given] (active)
35 | C=CCN1C[C@@H](C)N([C@H](c2ccc(C(=O)N(CC)CC)cc2)c2cccc(OC)c2)C[C@@H]1C | -4.2% (inactive)
36 | CC(C)NC(C)Cc1ccc(I)cc1 (stereo not drawn) | 5.2% [setting not given] (active)
37 | CN1C(=O)CCS(=O)(=O)C1c1ccc(Cl)cc1 (stereo not drawn) | 4.6% (active)
38 | CN(N=O)c1cc(O)ccc1O | 4.1% (active)
39 | CN(C(=O)Cc1ccc(Cl)c(Cl)c1)C(CN1CCCC1)c1cccc(OCC(=O)O)c1 (stereo not drawn) | 1.2% (active)
40 | C#CCN[C@H](C)Cc1ccccc1 | 4.3% [setting not given] (active)
41 | NCCc1ccc(S(=O)(=O)F)cc1 | 5.8% (active)
42 | Cc1o[nH]c(=O)c1CC(N)C(=O)O (stereo not drawn) | 4.2% (active)
43 | S=C(NC1CCCCC1)N1CCC(c2cnc[nH]2)CC1 | -1.7% (inactive)
44 | NC(=NCCC[C@H](N)C(=O)O)N[N+](=O)[O-] | -2.6% (inactive)
45 | CCCCC/C=C\C/C=C\C/C=C\C/C=C\CCCC(=O)NCC(=O)O | 2.2% (active)
46 | O=S1(=O)N(CCN2CC=C(c3c[nH]c4cc(F)ccc34)CC2)c2cccc3c2N1CCC3 | 4.2% (active)
47 | CN1CCC(c2c[nH]c3ccc(O)cc23)CC1 | 26.8% (active)
48 | CC(=O)[C@H]1CC[C@H]2[C@@H]3CC[C@H]4C[C@H](O)CC[C@]4(C)[C@H]3C(=O)C[C@]12C | -0.2% [setting not given] (inactive)

Row | SMILES | inhibition
49 | Ic1ccccc1CNC1C2CCN(CC2)C1C(c1ccccc1)c1ccccc1 (stereo not drawn) | -6.2% (inactive)
50 | COC(=O)N1CCN(C(=O)Cc2ccc(Cl)c(Cl)c2)C(CN2CCCC2)C1 (stereo not drawn) | -0.5% (inactive)
51 | NNC(N)=O | 2% (active)
52 | CC(C)[C@H]1CN[C@H](C(=O)O)[C@H]1CC(=O)O | 0.8% (active)
53 | CP(=O)(O)C1=CCNCC1 | 0.8% (active)
54 | C[C@H](N)Cc1cccc(C(F)(F)F)c1 | 1.6% [setting not given] (active)
55 | O=c1[nH]oc2c1CCNC2 | -7.3% (inactive)
56 | Cc1cc([C@@H]2CCCN2C)on1 | 4.2% (active)
57 | CCS(=O)(=O)Nc1cccc(C(=C2CCCCC2)c2cnc[nH]2)c1 | 1.9% (active)
58 | CC(=O)[C@H]1CC[C@H]2[C@@H]3CC[C@H]4C[C@](C)(O)CC[C@]4(C)[C@H]3CC[C@]12C | 0.1% [setting not given] (active)
59 | O=C1/C(=C/c2ccccc2)C[C@@]2(O)[C@H]3Cc4ccc(O)c5c4[C@@]2(CCN3CC2CC2)[C@H]1O5 | -0.8% [setting not given] (inactive)
60 | COc1cc(CC(C)N)c(OC)cc1I (stereo not drawn) | 4.3% [setting not given] (active)
61 | CCCN1CCC[C@H](c2cccc(O)c2)C1 | 0.7% (active)
62 | O=C(Cc1ccc(Cl)c(Cl)c1)N1CCCCC1CN1CCCC1 (stereo not drawn) | -1.7% (inactive)
63 | NC(=O)c1cc(N2CC2)c([N+](=O)[O-])cc1[N+](=O)[O-] | -2.6% (inactive)
64 | NC(N)=Nc1ccc2[nH]c3c(c2c1)C[C@@]1(O)[C@H]2Cc4ccc(O)c5c4[C@@]1(CCN2CC1CC1)[C@H]3O5 | 7.1% [setting not given] (active)
65 | O=C(O)c1nn(Cc2ccc(Cl)cc2Cl)c2ccccc12 | 6.3% [setting not given] (active)
66 | Cc1c2ccncc2c(C)c2c1[nH]c1ccccc12 | 29% [setting not given] (active)
67 | CC(=O)c1c(O)c(C)c(O)c(Cc2c(O)c3c(c(C(=O)/C=C/c4ccccc4)c2O)OC(C)(C)C=C3)c1O | 0.8% (active)
68 | Cn1cnc(CCN)c1 | -4.6% (inactive)
69 | NC(Cn1oc(=O)[nH]c1=O)C(=O)O (stereo not drawn) | 2.7% (active)
70 | COc1ccc2c(c1O)-c1cccc3c1[C@@H](C2)N(C)CC3 | 3.5% (active)
71 | CCCN1CCC[C@@H](c2cccc(O)c2)C1 | -1.9% (inactive)
72 | CC(C)(C)c1cc(C=C(C#N)C#N)cc(C(C)(C)C)c1O | 27.7% (active)

Row | SMILES | inhibition
73 | CN1C[C@H](CNC(=O)OCc2ccccc2)C[C@@H]2c3cccc4c3c(cn4C)C[C@H]21 | 10.7% [setting not given] (active)
74 | C=CCN(C1=NCCN1)c1c(Cl)cccc1Cl | -6.5% (inactive)
75 | CC(C)Oc1cccnc1N(C)C1CCN(Cc2ccccc2)CC1 | 8.9% (active)
76 | NCCc1c[nH]c2ccc(O)cc12 | 23.8% (active)
77 | CCCCc1ccc(C(=O)O)nc1 | -1.9% (inactive)
78 | CN1CC[C@@]2(C)c3cc(OC(=O)Nc4ccccc4)ccc3N(C)[C@@H]12 | 8.3% (active)
79 | CCn1cnc2c(Nc3cccc(Cl)c3)nc(N[C@@H]3CCCC[C@@H]3N)nc21 | 0.3% (active)
80 | c1ccc2sc(C3(N4CCCCC4)CCCCC3)cc2c1 | 0.2% (active)
81 | OC1CCCCC1N1CCC(c2ccccc2)CC1 (stereo not drawn) | -0.9% [setting not given] (inactive)
82 | c1ccc2cc(CC3=NCCN3)ccc2c1 | -1.3% [setting not given] (inactive)
83 | O=c1c2ccccc2[se]n1-c1ccccc1 | 61% [setting not given] (active)
84 | CC(=O)NBr | -4.9% (inactive)
85 | NNC(=O)c1ccc(O)cc1 | -1% (inactive)
86 | COc1ccc(OC)c(C(O)C(C)N)c1 (stereo not drawn) | -1.4% [setting not given] (inactive)
87 | COc1ccc2c(c1OC)C(=O)O[C@H]2[C@@H]1c2cc3c(cc2CCN1C)OCO3 | -2.2% (inactive)
88 | C[C@]12Cc3cn4c(nc3C=C1CCC1C2CC[C@@]2(C)[C@H]1CC[C@@]2(O)C#N)nc1ccccc14 (stereo partly drawn) | 2.7% (active)
89 | OCc1cnc[nH]1 | -0.7% (inactive)
90 | NCCc1c[nH]c2ccc(C(N)=O)cc12 | 0.5% (active)
91 | O=C(O)[C@@H]1CCN1 | 9.3% (active)
92 | NN=C(N)N | 6.4% (active) and -1.5% (inactive)
93 | CCC1(C2=NCCN2)Cc2ccccc2O1 (stereo not drawn) | -2.6% (inactive)
